Where “and” joins values, the source holds several entries; their conditions need not be identical. Equal entries are not always repeated. This is part of a sample that, as a whole, favours compounds with a hit. Of some 83,000 tested, about 20% had one in any assay.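 Step 1: grow cells in 96-well plates. Step 2: add test compound at a single concentration. Step 3: incubate 48 h. Step 4: record percent growth.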 Unmarked numbers belong to inactive results. Calls of active or inactive are those of the source. How the source made its calls: active means growth percent below 10; inactive means the rest.

Among the test systems are T-47D breast; BT-549 breast; MDA-MB-435 melanoma; SW-620 colon; MCF7 breast; HCT-116 colon; HCC-2998 colon; KM12 colon.
Holding throughout (experiment): NCI-60 one-dose screen, 48 h (100 = growth as untreated, 0 = no growth, -100 = all killed)

`CSC1SCC2C(=O)N(C)C(C(C)C)C(=O)OCC(NC(=O)c3cnc4ccccc4n3)C(=O)NC(C)C(=O)N(C)C1C(=O)N(C)C(C(C)C)C(=O)OCC(NC(=O)c1cnc3ccccc3n1)C(=O)NC(C)C(=O)N2C` (stereo not given): the growth in the experiment with T-47D breast (10 µM) was -8.25% (active); in the experiment with BT-549 breast (10 µM), -48.3% (active); in the experiment with MDA-MB-435 melanoma (10 µM) it was -82.8% (active); with SW-620 colon (10 µM), 1.31% (active); with MCF7 breast (10 µM), 2.56% (active); with HCT-116 colon (10 µM), -29.5% (active). Further, the growth in the experiment on HCC-2998 colon (10 µM) was -80.1% (active); in the experiment on KM12 colon (10 µM), -5.74% (active).

As to `Oc1ccc(N=Nc2ccccn2)c(O)c1`, the growth with T-47D breast (10 µM) is 37.3%; with BT-549 breast (10 µM), 36.6%; in the experiment with MDA-MB-435 melanoma (10 µM), 32.5%; with SW-620 colon (10 µM) it was 32.9%; in the experiment with MCF7 breast (10 µM), 14.5%; with HCT-116 colon (10 µM), 18.7%. Besides, the growth in the experiment with HCC-2998 colon (10 µM) was 30%; in the experiment on KM12 colon (10 µM), 26.9%.

With `CS(=O)(=O)OC1CC(n2ccc(=O)[nH]c2=O)OC1COC(c1ccccc1)(c1ccccc1)c1ccccc1` (stereo not given), the growth in the experiment on T-47D breast (10 µM) is 96.7%; with BT-549 breast (10 µM) it was 99.4%; in the experiment with MDA-MB-435 melanoma (10 µM), 125%; in the experiment on SW-620 colon (10 µM) it was 105%; in the experiment with MCF7 breast (10 µM), 97.3%; with HCT-116 colon (10 µM), 92.9%. The growth was 106% in the experiment with HCC-2998 colon (10 µM) and 93.5% with KM12 colon (10 µM).

With `Clc1ccc(/C=C/c2ccccn2)c(Cl)c1`, the growth in the experiment with T-47D breast (10 µM) was 47.5%; in the experiment on BT-549 breast (10 µM), 88.4%; with MDA-MB-435 melanoma (10 µM) it was 104%; in the experiment on SW-620 colon (10 µM), 86%; with MCF7 breast (10 µM), 7.59% (active); with HCT-116 colon (10 µM), 77.7%. Besides, the values for the growth with HCC-2998 colon (10 µM) and with KM12 colon (10 µM) were 77.9% and 71.4%, respectively.

For the molecule `O=C(O)COc1ccc(OCC(=O)O)cc1`, the growth with T-47D breast (10 µM) is 5.61% (active); in the experiment with BT-549 breast (10 µM), 20.9%; in the experiment on MDA-MB-435 melanoma (10 µM) it was 30.4%; in the experiment with SW-620 colon (10 µM), 15.1%; with MCF7 breast (10 µM), 6.66% (active); in the experiment with HCT-116 colon (10 µM), 9.02% (active). Also, the growth was -34.2% (active) in the experiment on HCC-2998 colon (10 µM) and 8.16% (active) with KM12 colon (10 µM).

With `O=C(/C=C/c1cccnc1)c1ccccc1`, the growth in the experiment on T-47D breast (10 µM) is 86.5%; in the experiment on BT-549 breast (10 µM) it was 103%; in the experiment on MDA-MB-435 melanoma (10 µM) it was 80.2%; with SW-620 colon (10 µM), 23%; in the experiment with MCF7 breast (10 µM), 26.1%; in the experiment with HCT-116 colon (10 µM), 21.1%. The growth with HCC-2998 colon (10 µM) was 86%; in the experiment on KM12 colon (10 µM), 51.4%.

As for `CCCC1CCC(=C2C(=O)CCC2=O)O1` (stereo not given), the growth in the experiment with T-47D breast (10 µM) is 87.8% and 110%; in the experiment with BT-549 breast (10 µM), 86.3% and 106%; in the experiment with MDA-MB-435 melanoma (10 µM), 94.8% and 95.4%; in the experiment on SW-620 colon (10 µM), 105%; with MCF7 breast (10 µM) it was 91.9% and 118%; in the experiment on HCT-116 colon (10 µM) it was 91.9% and 107%. In addition, the growth was 104% and 99.1% in the experiment with HCC-2998 colon (10 µM); 105% and 108% in the experiment on KM12 colon (10 µM).

As to `CCCCCCCCCCCC[N+](C)(C)Cc1ccccc1`, the growth with T-47D breast (10 µM) is 14.2%; in the experiment with BT-549 breast (10 µM), -21.1% (active); in the experiment with MDA-MB-435 melanoma (10 µM), 11.7%; in the experiment on SW-620 colon (10 µM), 45.2%; in the experiment with MCF7 breast (10 µM) it was 15.1%; with HCT-116 colon (10 µM), 21.5%. Further, the figures for the growth in the experiment with HCC-2998 colon (10 µM) and in the experiment on KM12 colon (10 µM) were 17.8% and -63.7% (active), respectively.

For `OC(CN1CCCC2CCCCC21)c1cc2ccccc2c2ccccc12` (stereo not given), the growth in the experiment on T-47D breast (10 µM) is 14.9%; in the experiment with BT-549 breast (10 µM), 46%; in the experiment on MDA-MB-435 melanoma (10 µM), 32%; in the experiment with SW-620 colon (10 µM), 27.1%; with MCF7 breast (10 µM), 7.24% (active); with HCT-116 colon (10 µM), 1.99% (active). The growth with HCC-2998 colon (10 µM) was 13.5%; in the experiment with KM12 colon (10 µM) it was 15.9%.

On to `O=c1ccn(C2CC(O)C(COC(c3ccccc3)(c3ccccc3)c3ccccc3)O2)c(=O)[nH]1` (stereo not given), for which the growth was 84.7% in the experiment with T-47D breast (10 µM); 25.7% with T-47D breast (100 µM); 84.2% in the experiment on BT-549 breast (10 µM); 13.9% in the experiment with BT-549 breast (100 µM); 76.1% in the experiment on MDA-MB-435 melanoma (10 µM); 45% in the experiment on MDA-MB-435 melanoma (100 µM). Moreover, the growth in the experiment with SW-620 colon (10 µM) is 99.4%; in the experiment with SW-620 colon (100 µM), 62.2%; with MCF7 breast (10 µM) it was 79.2%; with MCF7 breast (100 µM), 16.5%; in the experiment with HCT-116 colon (10 µM), 82.2%; in the experiment on HCT-116 colon (100 µM), 33.9%. For the same molecule, the growth in the experiment on HCC-2998 colon (10 µM) is 122%; with HCC-2998 colon (100 µM), 64.2%; in the experiment on KM12 colon (10 µM) it was 90.4%; in the experiment with KM12 colon (100 µM), 40.3%.

On to `CCCCCC(C)c1ccc(O)c(C)c1` (stereo not given), for which the growth is 101% in the experiment on T-47D breast (10 µM); 99.7% with BT-549 breast (10 µM); 105% with MDA-MB-435 melanoma (10 µM); 105% in the experiment with SW-620 colon (10 µM); 92% in the experiment on MCF7 breast (10 µM); 95.8% in the experiment on HCT-116 colon (10 µM). Besides, the growth is 103% in the experiment on HCC-2998 colon (10 µM) and 106% with KM12 colon (10 µM).

For the molecule `COc1cccc2c1C(=O)c1c(O)c3c(c(O)c1C2=O)C[C@@](O)(C(C)=O)C[C@@H]3OC1CC(N)C(O)C(C)O1` (stereo not given in full), the growth with T-47D breast (10 µM) was -16.3% (active); with BT-549 breast (10 µM) it was -70.9% (active); with MDA-MB-435 melanoma (10 µM), -87.2% (active); in the experiment with SW-620 colon (10 µM) it was -3.91% (active); with MCF7 breast (10 µM), -9.83% (active); with MCF7 breast (50 µM) it was -90.1% (active) and -89.5% (active). For the same molecule, the growth was -37.5% (active) with HCT-116 colon (10 µM), -86% (active) with HCC-2998 colon (10 µM) and -8.88% (active) in the experiment on KM12 colon (10 µM).

These data come from PubChem BioAssay (NCI).
